Only some compounds are listed: those with a hit (about 0.78% of all), similar ones and a draw of the others.
EBV LMP1 NFkB: Epstein-Barr LMP1 NF-kappaB reporter inhibition; LMP1-induced NF-kappaB luciferase reporter cells, luminescence; inhibition, % at 12.5 µM; 350,000 tested, 0.69% active; AID 504558; in the data active = inhibition above about 41%;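 note: 0% = neutral control wells and 100% = reference inhibitor control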
SRC3 inh: inhibits human SRC3 coactivator. 360,000 tested, 0.17% active. HEK293 GAL4-SRC3 luciferase reporter, luminescence. AID 588352. Q9Y6Q9. inhibition, % at 3.6 µM;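 active = inhibition above a per-campaign cutoff, the mean of all compounds plus 3 SD, cut at about 60% in these data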;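 note: 0% = DMSO-treated cells and 100% = gossypol-treated cells at 36 µM; higher means less SRC3-driven luciferase light from the GAL4 reporter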
NR5A2 inv ag: suppresses constitutive activity of human LRH-1; O00482; HEK293T StAR-luciferase reporter, LRH-1 transfected, 24 h; 360,000 tested, 0.13% active; inhibition, % at 3.6 µM;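 active = inhibition above the mean inhibition of all tested compounds plus 3 SD, cut at about 73% in these data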;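 note: 0% = DMSO wells and 100% = reporter-only cells lacking LRH-1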
NCOA1 inh: human NCOA1 inhibition; 360,000 tested, 0.12% active; AID 588354; Q15788; inhibition, % at 3.6 µM; HEK293 GAL4-SRC1 luciferase reporter, luminescence;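 active = inhibition above the campaign mean plus 3 SD, with each screening campaign given its own cutoff, cut at about 60% in these data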;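 note: 0% = DMSO treated cells and 100% = gossypol at 36 µM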
Target sequence (Q15788 whole entry, looked up, the tested form may be a part): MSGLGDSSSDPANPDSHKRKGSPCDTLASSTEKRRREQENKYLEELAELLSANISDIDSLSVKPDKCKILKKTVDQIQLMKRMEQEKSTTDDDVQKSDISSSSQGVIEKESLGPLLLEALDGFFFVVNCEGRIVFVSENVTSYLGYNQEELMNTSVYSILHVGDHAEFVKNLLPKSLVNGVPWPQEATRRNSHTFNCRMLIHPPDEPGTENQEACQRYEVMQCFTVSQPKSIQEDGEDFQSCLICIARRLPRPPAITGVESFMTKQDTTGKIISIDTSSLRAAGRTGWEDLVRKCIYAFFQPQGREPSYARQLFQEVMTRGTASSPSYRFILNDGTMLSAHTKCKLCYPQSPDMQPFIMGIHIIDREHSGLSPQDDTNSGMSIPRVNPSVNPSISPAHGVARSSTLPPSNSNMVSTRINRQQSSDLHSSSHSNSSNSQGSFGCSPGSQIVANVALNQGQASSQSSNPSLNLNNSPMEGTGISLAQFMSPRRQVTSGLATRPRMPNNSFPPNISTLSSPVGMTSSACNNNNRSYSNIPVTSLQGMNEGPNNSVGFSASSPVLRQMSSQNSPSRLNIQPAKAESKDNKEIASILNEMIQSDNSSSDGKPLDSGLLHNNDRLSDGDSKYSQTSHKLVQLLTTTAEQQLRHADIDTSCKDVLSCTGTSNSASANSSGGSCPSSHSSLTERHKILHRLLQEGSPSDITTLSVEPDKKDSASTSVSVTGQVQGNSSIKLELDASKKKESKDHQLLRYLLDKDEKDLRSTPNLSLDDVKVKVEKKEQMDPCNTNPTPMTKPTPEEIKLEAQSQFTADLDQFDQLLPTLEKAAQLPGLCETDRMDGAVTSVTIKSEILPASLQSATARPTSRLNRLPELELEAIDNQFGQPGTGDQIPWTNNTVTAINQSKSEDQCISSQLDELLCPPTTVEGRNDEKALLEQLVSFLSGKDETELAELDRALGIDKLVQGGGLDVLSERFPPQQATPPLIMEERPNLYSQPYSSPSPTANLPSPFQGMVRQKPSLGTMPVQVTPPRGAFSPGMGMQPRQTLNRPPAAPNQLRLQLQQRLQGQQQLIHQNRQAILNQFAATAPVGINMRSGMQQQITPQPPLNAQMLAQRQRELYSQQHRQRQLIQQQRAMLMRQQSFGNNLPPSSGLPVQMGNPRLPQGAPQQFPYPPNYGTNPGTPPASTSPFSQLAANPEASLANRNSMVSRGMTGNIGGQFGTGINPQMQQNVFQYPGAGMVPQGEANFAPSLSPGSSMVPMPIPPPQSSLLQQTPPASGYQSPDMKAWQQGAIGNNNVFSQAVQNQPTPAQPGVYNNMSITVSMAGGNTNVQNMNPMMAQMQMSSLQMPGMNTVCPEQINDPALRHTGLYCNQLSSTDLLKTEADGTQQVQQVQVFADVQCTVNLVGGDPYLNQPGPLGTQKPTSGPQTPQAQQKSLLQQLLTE
SRC2 inh: human SRC2 (NCOA2) inhibition; HEK293 GAL4-SRC2 luciferase reporter, luminescence; Q15596; 370,000 tested, 0.17% active; inhibition, % at 9 µM;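 active = inhibition above the mean inhibition of all tested compounds plus 3 SD, set per campaign, cut at about 52% in these data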;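 note: 0% = DMSO treated cells and 100% = cells given Gossypol at 36 µM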
Active calls of the source: *.

Results for O=C(/C=C/c1ccccc1)NC(NC(=S)Nc1cccc(Cl)c1)C(Cl)(Cl)Cl (configuration not stated) ?
EBV LMP1 NFkB: 55.8*; SRC3 inh: -22.9; NR5A2 inv ag: 6.4; NCOA1 inh: -0.8; SRC2 inh: -7.8

What do the screens show for `CCC(=O)NC(c1cccs1)c1cc(Cl)c2cccnc2c1O` (configuration not stated)?
EBV LMP1 NFkB: 20.7; SRC3 inh: 32.7; NR5A2 inv ag: -7.5; NCOA1 inh: 4.6; SRC2 inh: -9.6

How did Cc1cc(C2=NNC(=NC3CC3)SC2)c(C)n1Cc1ccco1 do in these assays?
EBV LMP1 NFkB: 78.6*; SRC3 inh: 83.4*; NR5A2 inv ag: 76.2*; NCOA1 inh: 76.0*; SRC2 inh: 82.7*

Results for CC(C)n1cnc2c(Nc3ccc(F)c(Cl)c3)nc(NCCO)nc21 ?
EBV LMP1 NFkB: 0.1; SRC3 inh: -6.6; NR5A2 inv ag: 8.7; NCOA1 inh: -14.9; SRC2 inh: -46.1

What do the screens show for `Cc1cc(NC(=O)c2ccccc2)c(Cl)cc1N`?
EBV LMP1 NFkB: -4.6; SRC3 inh: 5.7; NR5A2 inv ag: 0.0; NCOA1 inh: 5.3; SRC2 inh: 65.7*

What do the screens show for `COc1ccc(NC(=O)c2cc3ccccc3oc2=O)cc1`?
EBV LMP1 NFkB: 73.4*; SRC3 inh: -125.8; NR5A2 inv ag: -151.0; NCOA1 inh: -100.1; SRC2 inh: -11.1

How did CC(=O)Nc1ccc(NC(=O)c2nc(S(=O)(=O)Cc3cccc(C)c3)ncc2Cl)cc1 do in these assays?
EBV LMP1 NFkB: 6.9; SRC3 inh: -48.6; NR5A2 inv ag: -55.3; NCOA1 inh: -39.7; SRC2 inh: 82.8*

How did CC(C)CNC(=O)COC(=O)C1c2ccccc2Oc2ccccc21 do in these assays?
EBV LMP1 NFkB: 65.8*; SRC3 inh: 9.0; NR5A2 inv ag: 18.8; NCOA1 inh: 20.7; SRC2 inh: -19.7

How did O=C(Nc1ncccc1O)c1cc2ccccc2o1 do in these assays?
EBV LMP1 NFkB: 41.9*; SRC3 inh: -96.3; NR5A2 inv ag: -105.5; NCOA1 inh: -133.7; SRC2 inh: -64.1

What do the screens show for `CCC(=O)NC(c1cc(Cl)c2cccnc2c1O)C1CC1` (configuration not stated)?
EBV LMP1 NFkB: 40.3*; SRC3 inh: 25.5; NR5A2 inv ag: 1.0; NCOA1 inh: 10.0; SRC2 inh: -5.5

How did CC1=C(CO)C(=O)OC([C@@H](C)C2CC[C@H]3C4C[C@H]5O[C@]56[C@@H](O)C=CC(=O)[C@]6(C)C4CC[C@]23C)C1 (some centres not stated) do in these assays?
EBV LMP1 NFkB: 82.9*; SRC3 inh: 19.8; NR5A2 inv ag: 61.7; NCOA1 inh: 14.1; SRC2 inh: 68.4*

How did c1ccc(-c2c[nH]c3ccc(OCc4ccc5ccccc5n4)c(-c4ccccc4)c23)cc1 do in these assays?
SRC2 inh: 10.4

What do the screens show for `O=C(CCCN1CCC(O)(c2cccc(C(F)(F)F)c2)CC1)c1ccc(F)cc1`?
EBV LMP1 NFkB: 5.1; SRC3 inh: 19.1; NR5A2 inv ag: 6.2; NCOA1 inh: -26.1; SRC2 inh: 1.9

What do the screens show for `CCOC(=O)[C@]12CCCC3=C1N(CCC3)C(=O)[C@@H](CC(=O)NCCc1ccccc1OC)C2`?
SRC2 inh: -4.2

What do the screens show for `Cn1c(/C=C/c2ccc(Cl)cc2Cl)c([N+](=O)[O-])c(=O)n(C)c1=O`?
EBV LMP1 NFkB: -30.4; SRC3 inh: 75.5*; NR5A2 inv ag: 5.8; NCOA1 inh: 45.9; SRC2 inh: -19.4

How did CC(C)(C)C(=O)N1CCN(c2ccnc3cc(Cl)ccc23)CC1 do in these assays?
EBV LMP1 NFkB: 7.7; SRC3 inh: 10.9; NR5A2 inv ag: 6.8; NCOA1 inh: -0.9; SRC2 inh: 14.6

Results for COc1ccc(C(CCOC(=O)Oc2ccccc2)c2cc(OC)c(OC)c(OC)c2)cc1 (configuration not stated) ?
SRC2 inh: -1.3

How did O=C(CCCN1C(=O)/C(=C/c2ccccc2Cl)SC1=S)NCCCN1CCOCC1 do in these assays?
EBV LMP1 NFkB: 10.9; SRC3 inh: 14.9; NR5A2 inv ag: 18.2; NCOA1 inh: 18.2; SRC2 inh: 78.6*

How did Cc1cc(C)cc(Nc2nc3ccccc3c(=O)[nH]2)c1 do in these assays?
EBV LMP1 NFkB: -3.5; SRC3 inh: -0.2; NR5A2 inv ag: 0.7; NCOA1 inh: 2.1; SRC2 inh: -37.0

How did O=C(NCCc1ccccc1)c1ccc2c(c1)OCO2 do in these assays?
EBV LMP1 NFkB: 49.3*; SRC3 inh: -6.3; NR5A2 inv ag: -59.3; NCOA1 inh: -16.2; SRC2 inh: 34.6

What do the screens show for `CC1(C)Cc2nc3sc4c(SCC(=O)O)ncnc4c3cc2CO1`?
EBV LMP1 NFkB: 52.3*; SRC3 inh: -30.2; NR5A2 inv ag: -44.1; NCOA1 inh: -56.7; SRC2 inh: 15.4

What do the screens show for `C=CCNC(=O)CN(C(=O)Cc1ccc(Cl)cc1)c1cccc(Br)c1`?
SRC2 inh: 9.4

Results for O=C(/C(=C\c1ccccc1)c1nc2ccccc2[nH]1)c1ccc(Cl)cc1 ?
EBV LMP1 NFkB: -44.3; SRC3 inh: 26.3; NR5A2 inv ag: -71.4; NCOA1 inh: -41.2; SRC2 inh: -6.1

How did CCNC(=O)C[C@H]1CC[C@H]2[C@@H](COc3ccc(NC(=O)c4ccc5c(c4)OCO5)cc3C(=O)N2C)O1 do in these assays?
SRC2 inh: 1.9

How did C=C(NC(=O)C(=C)NC(=O)c1csc(C2=NC3c4csc(n4)C4NC(=O)c5csc(n5)C(C(C)(O)C(C)O)NC(=O)C5CSC(=N5)/C(=C/C)NC(=O)C(C(C)O)NC(=O)c5csc(n5)C3(CC2)NC(=O)C(C)NC(=O)C(=C)NC(=O)C(=C)NC(=O)C(C(C)C)NC2C=Cc3c(C(C)O)cc(nc3C2O)C(=O)OC4C)n1)C(N)=O (configuration not stated) do in these assays?
EBV LMP1 NFkB: 64.8*; SRC3 inh: -43.9; NR5A2 inv ag: -29.3; NCOA1 inh: -90.2; SRC2 inh: 12.2

Results for CCCC(=O)NC(c1ccc(OC)c(OC)c1)c1cc(Cl)c2cccnc2c1O (configuration not stated) ?
EBV LMP1 NFkB: 32.1; SRC3 inh: 23.1; NR5A2 inv ag: -13.4; NCOA1 inh: -1.0; SRC2 inh: -1.1

How did CCN(CC)C1=CC(=[N+]2CCCC2)CC(C)(C)C1 do in these assays?
EBV LMP1 NFkB: 6.6; SRC3 inh: 30.7; NR5A2 inv ag: 55.5; NCOA1 inh: 31.0; SRC2 inh: 12.8

What do the screens show for `CCc1n[nH]c(=S)n1/N=C/c1ccc(N(C)c2ccccc2)cc1`?
EBV LMP1 NFkB: 75.7*; SRC3 inh: 15.0; NR5A2 inv ag: 29.1; NCOA1 inh: 5.5; SRC2 inh: 1.3

Results for O=C(/C(=C/c1ccc(Cl)cc1)c1nc2ccccc2[nH]1)c1cccs1 ?
EBV LMP1 NFkB: 3.5; SRC3 inh: 61.9*; NR5A2 inv ag: -6.8; NCOA1 inh: 47.2

What do the screens show for `CN(C)CC(=O)N[C@H]1C[C@@H]2O[C@@H](CO)CC[C@@H]2O[C@@H]1CCc1ccc(-c2ccc(F)cc2)cc1`?
SRC2 inh: -9.8

What do the screens show for `CCCC(=O)NC(c1ccc(N(C)C)cc1)c1ccc2cccnc2c1O` (configuration not stated)?
EBV LMP1 NFkB: 46.7*; SRC3 inh: 55.7; NR5A2 inv ag: 72.0; NCOA1 inh: 15.7; SRC2 inh: 27.4

How did COC(=O)C1=C(C)N(CCCC(=O)O)C(=O)NC1c1cccc(Cl)c1Cl (configuration not stated) do in these assays?
EBV LMP1 NFkB: 51.3*; SRC3 inh: -25.1; NR5A2 inv ag: -23.5; NCOA1 inh: -30.8; SRC2 inh: 0.7

Screens deposited in PubChem BioAssay by several laboratories.
